{"source": "the supplement of paper PMC8728848", "assay_in_all_cases": "glycan array binding signal (z-score within array); higher = stronger binding", "details_in_all_cases": "glycan notation: IUPAC condensed, linker removed", "key": {"[1]": {"target": "Fuc(a1-2)Gal(b1-4)GlcNAc(b1-2)Man", "how_it_was_run": "(§1)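 Glycan array binding is given as a within-array Z-score, which can be read as non-binding when negative. The arrays, 3228 of them, came from the Consortium for Functional Glycomics database and were retained only where the protein sequence was available. Z-scores were averaged across arrays of the same protein sequence at different concentrations or buffers and across linkers.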"}, "[2]": {"target": "Fuc(a1-2)Gal(b1-4)GlcNAc(b1-2)Man(a1-3)[Fuc(a1-2)Gal(b1-4)GlcNAc(b1-2)Man(a1-6)]Man(b1-4)GlcNAc(b1-4)GlcNAc", "how_it_was_run": "as §1"}, "[3]": {"target": "Fuc(a1-2)Gal(b1-4)[Fuc(a1-3)]GlcNAc(b1-2)Man(a1-3)[Fuc(a1-2)Gal(b1-4)[Fuc(a1-3)]GlcNAc(b1-2)Man(a1-6)]Man(b1-4)GlcNAc(b1-4)[Fuc(a1-6)]GlcNAc", "how_it_was_run": "as §1"}, "Fuc(a1-2)Gal6S(b1-4)Glc": {"target": "Fuc(a1-2)Gal6S(b1-4)Glc", "how_it_was_run": "as §1"}, "[4]": {"target": "Fuc(a1-2)[Gal(a1-3)]Gal(b1-3)GlcNAc(b1-2)Man(a1-3)[Fuc(a1-2)[Gal(a1-3)]Gal(b1-3)GlcNAc(b1-2)Man(a1-6)]Man(b1-4)GlcNAc(b1-4)GlcNAc", "how_it_was_run": "as §1"}, "[5]": {"target": "Fuc(a1-2)[GalNAc(a1-3)]Gal(b1-3)GlcNAc", "how_it_was_run": "as §1"}, "[6]": {"target": "Fuc(a1-2)[GalNAc(a1-3)]Gal(b1-4)Glc", "how_it_was_run": "as §1"}, "[7]": {"target": "Fuc(a1-3)[Gal(b1-4)]GlcNAc(b1-2)Man(a1-3)[Fuc(a1-3)[Gal(b1-4)]GlcNAc(b1-2)Man(a1-6)]Man(b1-4)GlcNAc(b1-4)GlcNAc", "how_it_was_run": "as §1"}, "[8]": {"target": "Gal(a1-3)Gal(b1-3)[Fuc(a1-4)]GlcNAc(b1-2)Man(a1-3)[Gal(a1-3)Gal(b1-3)[Fuc(a1-4)]GlcNAc(b1-2)Man(a1-6)]Man(b1-4)GlcNAc(b1-4)GlcNAc", "how_it_was_run": "as §1"}, "[9]": {"target": "Gal(a1-3)[Gal(a1-4)]Gal(b1-4)GlcNAc", "how_it_was_run": "as §1"}, "[10]": {"target": "Gal(b1-3)GlcNAc(b1-2)[Gal(b1-3)GlcNAc(b1-6)]Man(a1-6)[Gal(b1-3)GlcNAc(b1-2)Man(a1-3)]Man(b1-4)GlcNAc(b1-4)GlcNAc", "how_it_was_run": "as §1"}, "[11]": {"target": "Gal(b1-3)GlcNAc(b1-6)GalNAc", "how_it_was_run": "as §1"}, "[12]": {"target": "Gal(b1-3)[Fuc(a1-4)]GlcNAc", "how_it_was_run": "as §1"}, "Gal(b1-4)GlcNAc(b1-2)Man": {"target": "Gal(b1-4)GlcNAc(b1-2)Man", "how_it_was_run": "as §1"}, "[13]": {"target": "Gal(b1-4)GlcNAc(b1-2)Man(a1-3)[Gal(b1-4)GlcNAc(b1-2)Man(a1-6)]Man(b1-4)GlcNAc(b1-4)[Fuc(a1-6)]GlcNAc", "how_it_was_run": "as §1"}, "[14]": {"target": "Gal(b1-4)GlcNAc(b1-2)Man(a1-6)[Man(a1-3)]Man(b1-4)GlcNAc(b1-4)GlcNAc", "how_it_was_run": "as §1"}, "[15]": {"target": "Gal(b1-4)GlcNAc(b1-3)Gal(b1-4)GlcNAc(b1-3)Gal(b1-4)GlcNAc(b1-3)Gal(b1-4)GlcNAc(b1-3)Gal(b1-4)GlcNAc(b1-2)Man(a1-3)[Gal(b1-4)GlcNAc(b1-3)Gal(b1-4)GlcNAc(b1-3)Gal(b1-4)GlcNAc(b1-3)Gal(b1-4)GlcNAc(b1-3)Gal(b1-4)GlcNAc(b1-2)Man(a1-6)]Man(b1-4)GlcNAc(b1-4)GlcNAc", "how_it_was_run": "as §1"}, "[16]": {"target": "Gal(b1-4)GlcNAc(b1-3)Gal(b1-4)GlcNAc(b1-3)Gal(b1-4)GlcNAc(b1-3)Gal(b1-4)GlcNAc(b1-3)Gal(b1-4)GlcNAc(b1-3)Gal(b1-4)GlcNAc(b1-2)Man(a1-3)[Gal(b1-4)GlcNAc(b1-3)Gal(b1-4)GlcNAc(b1-3)Gal(b1-4)GlcNAc(b1-3)Gal(b1-4)GlcNAc(b1-3)Gal(b1-4)GlcNAc(b1-3)Gal(b1-4)GlcNAc(b1-2)Man(a1-6)]Man(b1-4)GlcNAc(b1-4)GlcNAc", "how_it_was_run": "as §1"}, "[17]": {"target": "Gal(b1-4)GlcNAc(b1-3)Gal(b1-4)GlcNAc(b1-3)GalNAc", "how_it_was_run": "as §1"}, "Gal3S6S(b1-4)GlcNAc": {"target": "Gal3S6S(b1-4)GlcNAc", "how_it_was_run": "as §1"}, "[18]": {"target": "GalNAc3S(b1-4)[Fuc(a1-3)]GlcNAc", "how_it_was_run": "as §1"}, "[19]": {"target": "GlcA3S(b1-3)Gal(b1-4)GlcNAc(b1-2)Man", "how_it_was_run": "as §1"}, "[20]": {"target": "GlcNAc(a1-4)Gal(b1-4)GlcNAc(b1-3)Gal(b1-4)GlcNAc(b1-3)Gal(b1-4)GlcNAc", "how_it_was_run": "as §1"}, "[21]": {"target": "GlcNAc(b1-2)Man(a1-3)[GlcNAc(b1-4)][GlcNAc(b1-2)Man(a1-6)]Man(b1-4)GlcNAc(b1-4)GlcNAc", "how_it_was_run": "as §1"}, "[22]": {"target": "GlcNAc(b1-2)[GlcNAc(b1-4)]Man(a1-3)[GlcNAc(b1-2)Man(a1-6)]Man(b1-4)GlcNAc(b1-4)GlcNAc", "how_it_was_run": "as §1"}, "GlcNAc(b1-3)Gal(b1-4)Glc": {"target": "GlcNAc(b1-3)Gal(b1-4)Glc", "how_it_was_run": "as §1"}, "[23]": {"target": "GlcNAc(b1-3)Gal(b1-4)GlcNAc(b1-3)Gal(b1-4)GlcNAc", "how_it_was_run": "as §1"}, "[24]": {"target": "GlcNAc(b1-3)Gal(b1-4)GlcNAc(b1-3)Gal(b1-4)GlcNAc(b1-3)Gal(b1-4)GlcNAc(b1-2)Man(a1-3)[GlcNAc(b1-3)Gal(b1-4)GlcNAc(b1-3)Gal(b1-4)GlcNAc(b1-3)Gal(b1-4)GlcNAc(b1-2)Man(a1-6)]Man(b1-4)GlcNAc(b1-4)[Fuc(a1-6)]GlcNAc", "how_it_was_run": "as §1"}, "[25]": {"target": "GlcNAc(b1-3)Gal(b1-4)GlcNAc(b1-3)GalNAc", "how_it_was_run": "as §1"}, "Kdn(a2-6)Gal(b1-4)GlcNAc": {"target": "Kdn(a2-6)Gal(b1-4)GlcNAc", "how_it_was_run": "as §1"}}, "note": "The entries come from a sample that favours the strongest signals as a whole.", "data": [{"binder": "PX15618A-bth-503-24-503 (Bacteroides thetaiotaomicron) (protein) NKSEDKLSGDDFWAQGNETNAEAFLLSIYNSFRNATMSQRPFLTYSGDMRCAPITAYSTGDKYVAYLANNDMGELRNTYPDDARGGLIMQWDVFYTAIQDANILLAEIDKVPGMDELKRSRFKAEAIFMRSLSYFFIVRAFGDVPYYTNAYNEAPLPRTNMVIVLQNCLADLQPLLDDDPGAEVLPWSYSSYSSKGIRASRGSVIALMMHINLWLVQFDAQNKEQYYRNVVSLGEELERNNGAYSLLDINRSSVIFAGGSDEGLFEIAQNINFNEIFMMNAKFSDNVSYSCLNKSMPLFCYSGDYLMTLFPMYEDDARKELWFDEKIYSTSVSSSAPKEIKKFWNIDTYGNGTITSNSGNQIVFRYAGALLLYAEALAALGTNDTKACELLNRVRNRAHASEINTSGSELMDAIFWERCRELIGEGHYYYDLVRTGKVYNRNYCMNPMTRTNFNVGAWTWPIHRNALKNNTQIGLNLFWE", "values": [{"measurement": "glycan array binding signal (z-score)", "setting": "[1]", "value": -0.103}, {"measurement": "glycan array binding signal (z-score)", "setting": "[2]", "value": 2.2}, {"measurement": "glycan array binding signal (z-score)", "setting": "[3]", "value": 0.352}, {"measurement": "glycan array binding signal (z-score)", "setting": "Fuc(a1-2)Gal6S(b1-4)Glc", "value": 2.77}, {"measurement": "glycan array binding signal (z-score)", "setting": "[4]", "value": -0.62}, {"measurement": "glycan array binding signal (z-score)", "setting": "[5]", "value": -0.665}, {"measurement": "glycan array binding signal (z-score)", "setting": "[6]", "value": -0.32}, {"measurement": "glycan array binding signal (z-score)", "setting": "[7]", "value": -0.28}, {"measurement": "glycan array binding signal (z-score)", "setting": "[8]", "value": 6.49}, {"measurement": "glycan array binding signal (z-score)", "setting": "[9]", "value": 3.72}, {"measurement": "glycan array binding signal (z-score)", "setting": "[10]", "value": 2.47}, {"measurement": "glycan array binding signal (z-score)", "setting": "[11]", "value": 2.58}, {"measurement": "glycan array binding signal (z-score)", "setting": "[12]", "value": -0.361}, {"measurement": "glycan array binding signal (z-score)", "setting": "Gal(b1-4)GlcNAc(b1-2)Man", "value": -0.307}, {"measurement": "glycan array binding signal (z-score)", "setting": "[13]", "value": 0.092}, {"measurement": "glycan array binding signal (z-score)", "setting": "[14]", "value": 12.1}, {"measurement": "glycan array binding signal (z-score)", "setting": "[15]", "value": 2.83}, {"measurement": "glycan array binding signal (z-score)", "setting": "[16]", "value": 2.95}, {"measurement": "glycan array binding signal (z-score)", "setting": "[17]", "value": -0.08}, {"measurement": "glycan array binding signal (z-score)", "setting": "Gal3S6S(b1-4)GlcNAc", "value": 3.43}, {"measurement": "glycan array binding signal (z-score)", "setting": "[18]", "value": -0.361}, {"measurement": "glycan array binding signal (z-score)", "setting": "[19]", "value": -0.619}, {"measurement": "glycan array binding signal (z-score)", "setting": "[20]", "value": -0.188}, {"measurement": "glycan array binding signal (z-score)", "setting": "[21]", "value": -0.381}, {"measurement": "glycan array binding signal (z-score)", "setting": "[22]", "value": -0.803}, {"measurement": "glycan array binding signal (z-score)", "setting": "GlcNAc(b1-3)Gal(b1-4)Glc", "value": -0.199}, {"measurement": "glycan array binding signal (z-score)", "setting": "[23]", "value": -0.161}, {"measurement": "glycan array binding signal (z-score)", "setting": "[24]", "value": 0.037}, {"measurement": "glycan array binding signal (z-score)", "setting": "[25]", "value": 0.059}, {"measurement": "glycan array binding signal (z-score)", "setting": "Kdn(a2-6)Gal(b1-4)GlcNAc", "value": 0.229}]}]}
